This note sets out measurements from the supplement of paper PMC9694430.

Common to all, as to test: thermal shift delta Tm vs DMSO control; higher = stronger stabilization (binding)
Common to all, as to conditions: 12.5 µM; protein concentration 2 µM

In assay [1] the test system is LOC_OS01G01410-cb001. The procedure, abridged: (§1)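 Thermal shift values come from differential scanning fluorimetry on purified rice kinase domains made in E. coli, with melting temperatures obtained from Boltzmann fits. Samples of 19.5 μl held 2 μM kinase, 100 mM potassium phosphate pH 7.5, 150 mM NaCl, 10% glycerol, 5 × SYPRO Orange and compound in DMSO, and were heated from 25°C to 95°C at 0.05°C/s. Each shift is a triplicate mean relative to the DMSO-only protein sample.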

Assay [2] relates to LOC_OS01G02750-cb003. The procedure, abridged: as §1
Assay [3] has as its system LOC_OS01G10900-cb004. The procedure, abridged: as §1
For assay [4], the system named is LOC_OS01G13800-cb001. The procedure, abridged:
as §1

The subject of assay [5] is LOC_OS01G14860-cb001. In a few lines:
as §1

Assay [6] deals with LOC_OS01G21960-cb002. In a few lines: as §1
The subject of assay [7] is LOC_OS01G39600-cb002. In a few lines: as §1
For assay [8], the system named is LOC_OS01G48390-cb002. The procedure, abridged: as §1
The subject of assay [9] is LOC_OS01G51400-cb002. In a few lines:
as §1

Assay [10] relates to T1, LOC_OS01G52050-cb004.
T1 sequence (whole entry): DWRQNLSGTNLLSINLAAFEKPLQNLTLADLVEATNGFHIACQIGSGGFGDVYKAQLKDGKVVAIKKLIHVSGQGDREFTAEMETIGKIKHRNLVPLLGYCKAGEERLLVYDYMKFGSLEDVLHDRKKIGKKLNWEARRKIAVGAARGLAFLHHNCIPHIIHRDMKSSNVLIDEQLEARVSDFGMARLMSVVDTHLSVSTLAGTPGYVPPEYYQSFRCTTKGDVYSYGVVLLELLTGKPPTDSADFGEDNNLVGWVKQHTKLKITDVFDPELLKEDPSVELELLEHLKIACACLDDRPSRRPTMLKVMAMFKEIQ
In a few lines: as §1

In assay [11] the test system is LOC_OS01G57100-cb003. The procedure, abridged: as §1
Assay [12] relates to LOC_OS01G60330-cb001. The procedure, abridged:
as §1

Assay [13] deals with LOC_OS01G60700-cb002. The procedure, abridged:
as §1

The subject of assay [14] is LOC_OS01G63280-cb003. The procedure, abridged: as §1
The test system of assay [15] is LOC_OS01G67340-cb003. In a few lines:
as §1

Assay [16] concerns LOC_OS01G70970-cb002. The procedure, abridged: as §1
The subject of assay [17] is LOC_OS02G07810-cb001. In a few lines:
as §1

The test system of assay [18] is LOC_OS02G08530-cb003. The procedure, abridged:
as §1

The test system of assay [19] is LOC_OS02G14120-cb001. In a few lines: as §1
For assay [20], the system named is LOC_OS02G17970-cb001. The procedure, abridged:
as §1
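Further: purified Escherichia coli-expressed rice kinase domain construct.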

For `Cc1[nH]c(/C=C2\C(=O)Nc3ccc(S(=O)(=O)Cc4c(Cl)cccc4Cl)cc32)c(C)c1C(=O)N1CCC[C@@H]1CN1CCCC1`, the “thermal shift delta Tm” value in assay [1] worked out at 1.92 °C; in assay [2] it was 1.5 °C; in assay [3], 0.36 °C; in assay [4] it was 0.4 °C; in [5], 0.57 °C; in assay [6] it was 0.17 °C. Also, the “thermal shift delta Tm” value in [7] was 3.39 °C; in assay [8], 0.38 °C; in [9], -0.1 °C; in [10], 0.18 °C; in assay [11] it was 1.04 °C; in assay [12], 1.52 °C. Besides, the “thermal shift delta Tm” value in assay [13] was found to be 0.53 °C; in assay [14] it was 0.78 °C; in assay [15], 0.73 °C; in [16], 0.57 °C; in assay [17], 0.8 °C; in assay [18], 3.7 °C. The “thermal shift delta Tm” value was found to be 7.86 °C in [19] and 0.39 °C in assay [20].

On to `CC#CC(=O)Nc1ccc2ncnc(Nc3cccc(Br)c3)c2c1`, for which the “thermal shift delta Tm” value in assay [1] was 2.55 °C; in assay [2] it was 1.15 °C; in assay [3], 2.56 °C; in [4], 0.12 °C; in assay [5] it was 1.15 °C; in assay [6] it was 0.48 °C. The “thermal shift delta Tm” value is -0.38 °C in assay [7]; 2.25 °C in [8]; 0.38 °C in assay [9]; 1.8 °C in assay [10]; -0.79 °C in assay [11]; 0.53 °C in assay [12]. Also, the “thermal shift delta Tm” value was 1.56 °C in assay [13]; 0.9 °C in [14]; 1.06 °C in assay [15]; 0.37 °C in assay [16]; 0.86 °C in assay [17]; 1.43 °C in assay [18]. Moreover, the entries for the “thermal shift delta Tm” value in [19] and in assay [20] were 2.95 °C and 1.1 °C, respectively.

Take `NC(=O)c1ncn([C@@H]2O[C@H](CO)[C@@H](O)[C@H]2O)c1N` [AICAR (Acadesine)]: the “thermal shift delta Tm” value in assay [1] came to 0.45 °C; in assay [2], 1.18 °C; in assay [3], 0.56 °C; in assay [4] it was 0.52 °C; in [5], 0.07 °C; in assay [6], 0.94 °C. For the same compound, the “thermal shift delta Tm” value in [7] was -0.35 °C; in [8], 0.6 °C; in [9] it was 0.32 °C; in assay [10], 0.33 °C; in [11] it was 1.35 °C; in assay [12], 0.61 °C. For the same compound, the “thermal shift delta Tm” value in assay [13] was 0.92 °C; in assay [14], 0.73 °C; in assay [15], -0.25 °C; in assay [16], 0.13 °C; in assay [17] it was 1.21 °C; in assay [18], 0.52 °C. The “thermal shift delta Tm” value in assay [19] worked out at 0.21 °C; in [20], 0.71 °C.

With `O=C1NC(=O)/C(=C/c2ccc(-c3ccc(F)cc3O)o2)S1`, the “thermal shift delta Tm” value was 3.59 °C in assay [1]; 5.21 °C in assay [2]; 2.81 °C in [3]; 2.09 °C in [4]; 4.25 °C in assay [5]; 2.37 °C in [6]. The “thermal shift delta Tm” value came to 7.64 °C in [7]; 3.1 °C in [8]; 3.89 °C in assay [9]; 8.12 °C in assay [10]; 4.13 °C in assay [11]; 9.64 °C in assay [12]. The “thermal shift delta Tm” value in [13] turned out to be 1.12 °C; in [14], 23.4 °C; in assay [15], 5.05 °C; in [16], 4.18 °C; in assay [17] it was 2.79 °C; in assay [18], 1.57 °C. The “thermal shift delta Tm” value turned out to be 2.56 °C in assay [19] and 1.7 °C in assay [20].

For `COc1cc2c(Nc3ccc(NC(=O)c4ccccc4)cc3)ncnc2cc1OCCCN1CCOCC1`, the “thermal shift delta Tm” value in [1] was 2.69 °C; in assay [2], 0.98 °C; in [3], -0.03 °C; in [4] it was 0.65 °C; in assay [5] it was 0.52 °C; in [6] it was 0.26 °C. The “thermal shift delta Tm” value in assay [7] was 1.98 °C; in assay [8], 0.89 °C; in assay [9], 0.34 °C; in assay [10], 0.94 °C; in assay [11], 0.97 °C; in [12] it was 1.05 °C. Moreover, the “thermal shift delta Tm” value in [13] is 0.6 °C; in assay [14], 1.19 °C; in assay [15], 0.4 °C; in assay [16] it was 1.66 °C; in assay [17], 1.37 °C; in assay [18], 0.66 °C. Besides, the “thermal shift delta Tm” value in [19] amounted to 0.79 °C; in [20] it was 0.45 °C.

As to `CC(C)NC(=O)C1CCC(n2c(NC(=O)c3ccc(F)cc3)nc3ccc(CN4CCC(C(C)(C)O)CC4)cc32)CC1` (stereo not given) [Belizatinib (TSR-011)], the “thermal shift delta Tm” value in [1] was 0.68 °C; in assay [2], 3.65 °C; in assay [3], 1.75 °C; in assay [4], -0.36 °C; in assay [5], 0.58 °C; in [6], 1.84 °C. For the same compound, the “thermal shift delta Tm” value is 2.02 °C in assay [7]; 2.61 °C in [8]; 0.56 °C in assay [9]; 4.45 °C in assay [10]; 0.68 °C in assay [11]; 1.95 °C in [12]. For the same compound, the “thermal shift delta Tm” value was 0.11 °C in [13]; 0.25 °C in assay [14]; 2.85 °C in assay [15]; 6.79 °C in assay [16]; -0.66 °C in assay [17]; 5.19 °C in assay [18]. Further, the “thermal shift delta Tm” value is 4.13 °C in assay [19] and -0.03 °C in assay [20].
